Results as given in the OligoGym collection.

Molecular target: KDELR1
Assay: pooled miR-30 sensor sort-seq; sequence = guide strand
Settings: shRNA
Note: reference of the scale not given here.

Sequence | sensor-assay potency score (higher = more potent)
TTGAAGAGATAGAGCGTGCGGT | -0.25
TTTGGTGATATAGAGGTAGAAG | -0.962
TAGAGTGAGATGTAGTTGGTGA | 0.498
TAGGACTTTGGTGATATAGAGG | -1.32
TAGACCACCTTCATACACGTGT | 0.283

Molecular target: KDM2B
Assay: as above
Settings: shRNA

Sequence | sensor-assay potency score (higher = more potent)
TTCTTTGCCAGGTTTGAGCCGC | -0.547
TTCTTTGCCAGGTTTGAGCTGC | -0.103
TATCGCTGGCGGTCAATCGGGC | -0.118
TATCTCTCCAGGACATACCAGC | -0.897
TTCTTGGAGATATTGGTCCAGC | -0.935
TTGGAGATATTGGTCCAGCTGA | -0.912
TTACACTTCGGACACTCCCAGC | -1.12
TTGTCCATCTGACCTGGCCTGT | -0.884
TAAACTTGCCTTCCTCCTCTTC | -0.422
TGGTTGAACAGCTTCTCCCTTG | -0.428
TTTGGCATCGTTCCACACGGTC | -1.07
TTCGAGTGCTCATCCGACCTGC | 0.201

Molecular target: KDR
Assay: as above
Settings: shRNA

Sequence | sensor-assay potency score (higher = more potent)
TTCTTCTACATCACTGAGGGAC | -0.165
TAATTTGGTTCTGTCTTCCAAA | -0.462
TAGCTGATCATGTAGCTGGGAA | -0.114
TAGACTGGTAACTTTCATCATT | -0.75
TAATAGACTGGTAACTTTCATC | -0.621
TTCTTCTTGGTCATCAGCCCAC | -0.727
TTGACTGCTACTGTCCTGCAAG | -0.615
ATTTTGACTGCTACTGTCCTGC | 0.0399
TGTCTTTTCTTGGTCTTCCTGT | 0.316
TTTTGCTTCACAGAAGACCATG | -1.02
TTGCTGTCTTGTCAATTCCAAA | -1.68
TTGCACTCCAATCTCTATCAGC | -0.492

Molecular target: KHDRBS3
Assay: as above
Settings: shRNA

Sequence | sensor-assay potency score (higher = more potent)
TAGTCCACTCTTCTTGCCCGTA | -0.553
TTCTTCTTGTAAACGCTTCAGA | -0.501
TGGTACTACAACTCCAACTGGC | -0.54
TTGAGATGGAAGTACTTCGCTT | -0.344
TTGAGTTAGTCCACTCTTCTTG | 0.078
TACTACAACTCCAACTGGCCGG | -0.46
TAAGTCTCTTGTGTCGGGGGTG | -0.204
TTGTGTCTTGAGTTAGTCCACT | -0.733
TAACACTTTCTGTCCCAGCTTC | 0.341
TTGCTGTCCTCGCTGAAGGTGC | -1.17
TTGAACAGTATACAGGACTGGT | -0.303
